Records with an inconclusive call do not appear. Values without a mark were called inactive. Active and inactive are the calls of the source. Calls come from the whole dose curve; as a rule, active = well fitted cell-killing curve with a large enough effect; inconclusive = small, poorly fitted or top-dose-only effect, or effect the other way; inactive = flat fitted curve, though single readings scatter.

Assay in all cases: Primary qHTS to identify gynecologic anti-cancer compounds using libraries of approved drugs and bioactive compounds (AID 1345084); note: nearly all actives have a fitted effect of over 55% in size
What all share (settings): Gynecologic cancer cell panel viability, ATPlite luminescence, 48 h; series mostly up to 57.5 µM
Background: In qHTS, concentration-response curves come from the screen itself.

The test system of one assay is SKOV3. The method in brief: (§1)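 48 h compound exposure at 37 C, 5% CO2; five-point qHTS. ATPlite luminescence readout of cell ATP.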
In another assay the test system is Tov-21-G. The method in brief: as §1
A further assay deals with Tov112D. The gist of the method:
as §1
% is set by controls: 0 for no effect and ±100 for the full control effect.

Take `C=C1C2(C)CC3C4(C)OC(C5OC56C4=CC(=O)OC6(C)C)C3(C)C13C(=O)OC(C)C3(O)C2=O` (stereo unspecified): the Potency result with SKOV3, in the assay with Tov-21-G and in the assay with Tov112D was “inactive” throughout.
With `CC1(C)CC[C@]2(C(=O)O)CC[C@]3(C)C(=CCC4[C@@]5(C)C(=O)C[C@H](O)[C@@](C)(CO)C5CC[C@]43C)[C@@H]2C1` (stereo partly specified), the Potency entry in the assay on SKOV3, in the assay on Tov-21-G and with Tov112D was “inactive” each time.
Turning to `CCC(C)/C=C(C)/C=C/C1=CC2=C(Cl)C(=O)C(C)(OC(C)=O)C(=O)C2=CN1C(CCCN=C(N)N)C(=O)O` (stereo unspecified), the Potency result in the assay with SKOV3, in the assay on Tov-21-G and with Tov112D was “inactive” in each case.
In the case of `COc1cc(C(CO)C(OC2OC(CO)C(O)C(O)C2O)c2ccc(O)c(OC)c2)ccc1O` (stereo unspecified), the Potency result with SKOV3, in the assay on Tov-21-G and in the assay on Tov112D was “inactive” in each case.
Regarding `CC(C)C1(O)NC(=O)C(CC2(O)c3ccccc3N3C(=O)C(C)(C)NC32)n2c1nc1ccccc1c2=O` (stereo unspecified), the Potency entry in the assay with SKOV3, with Tov-21-G and in the assay on Tov112D was “inactive” each time.
For `CC(=O)O[C@@H](C[C@@H]1C=C(C)C(=O)O1)[C@H](C)[C@H]1CCC2[C@@]3(C)CC[C@H](O[C@@H]4O[C@H](CO)[C@@H](O)[C@H](O)[C@H]4O[C@@H]4O[C@@H](C)[C@H](O)[C@@H](O)[C@H]4O)C(C)(C)C3CC[C@@]2(C)[C@@]12COC(=O)C2` (stereo partly specified), the activity change, negative = cytotoxicity is 14.4% [at 11.6 µM] in the assay on SKOV3, 2.35% [at 11.6 µM] in the assay on Tov-21-G and 13.8% [at 11.6 µM] in the assay with Tov112D.
On to `C=C1[C@@H]2CC[C@@]3(C)[C@H](c4ccoc4)OC(=O)C[C@]13O[C@H]1CC(=O)C(C)(C)[C@H](C(O)C(=O)OC)[C@]12C` (stereo partly specified), for which the Potency result in the assay with SKOV3, in the assay with Tov-21-G and with Tov112D was “inactive” throughout.
`C/C=C(\C)C(=O)OC1C(C)C2(O)C3C=C(C)C(=O)C3CC(CO)=CC2C2C(C)(C)C12OC(C)=O` (stereo unspecified): the Potency entry in the assay on SKOV3, in the assay on Tov-21-G and with Tov112D was “inactive” each time.
Consider `O=C(/C=C/C=C/c1ccc2c(c1)OCO2)N1CCCCC1`, for which the Potency result with Tov112D is “inactive”.
As to `O=C(NC/C=C/CN1CCN(c2cccc(Cl)c2Cl)CC1)c1ccc(-c2ccccn2)cc1`, the Potency entry with Tov-21-G and in the assay on Tov112D was “inactive” throughout.
As for `Cc1nnc(-c2ccc3occ(-c4ccc(S(C)=O)cc4)c3c2)o1` (stereo unspecified), the Potency result with SKOV3, in the assay with Tov-21-G and in the assay with Tov112D was “inactive” throughout.
As to `COc1c(C)c(OCC=C(C)C)cc2c1CNC2=O`, the Potency entry with SKOV3, in the assay with Tov-21-G and with Tov112D was “inactive” each time.
With `C[C@@H]1O[C@@H](O[C@H]2[C@H](O[C@H]3[C@H](O[C@H]4CC[C@@]5(C)C(CC[C@]6(C)C5CC=C5[C@@H]7CC(C)(C)CC(=O)[C@]7(C)CC[C@]56C)[C@@]4(C)CO)O[C@H](C(=O)O)[C@@H](O)[C@@H]3O)O[C@H](CO)[C@H](O)[C@@H]2O)[C@H](O)[C@H](O)[C@H]1O` (stereo partly specified), the activity change, negative = cytotoxicity in the assay on SKOV3 was 0.762% [at 11.6 µM]; in the assay with Tov-21-G it was 5.22% [at 11.6 µM]; with Tov112D it was -2.67% [at 11.6 µM].

The values above are taken from PubChem BioAssay (NCATS).
